Screening results: PubChem, several laboratories
MRP1 act: activates MRP-1; 140,000 tested, 0.61% active; viability increase, % at 10 µM; H69AR cells + doxorubicin, viability rescue, CellTiter-Glo;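 active = viability gain under doxorubicin at or above a set limit, the compound median plus 3 SD, cut at about 4.7% in these data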;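 also: MRP-1 overexpressing cells given doxorubicin 25 µM after compound pretreatment; 18-22 h compound pretreatment then 72 h with doxorubicin before readout; 0% = doxorubicin-only wells and 100% = vehicle-treated cells without doxorubicin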
MRP resist rev: MRP-mediated drug resistance reversal. H69AR cells + 2 uM doxorubicin, CellTiter-Glo, 72 h. differential viability (reversal), % at 10 µM. 85,000 tested, 0.04% active. AID 602;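 active = viability drop by adding the cancer drug above about 55%, with treated viability meeting a 40% cutoff, limit read from the data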;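 also: viability without doxorubicin minus viability with 2 µM doxorubicin for each compound; larger differential means the compound sensitizes cells more to doxorubicin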
CD11b adhes inh: inhibitors of human CD11b/CD18 binding to fibrinogen; inhibition, % at 10 µM; P05107+P11215; K562 CD11b/CD18 adhesion to fibrinogen, ATPlite luminescence; Mn2+ added to activate the integrin; AID 1497; 93,000 tested, 0.54% active;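 active = primary inhibition of 50% or more at 10 µM, then 40% or more on retest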
Mac1 fbg enh: increases human CD11b/CD18 adhesion to fibrinogen; P05107+P11215; K562 CD11b/CD18 adhesion to fibrinogen, ATPlite luminescence; activation, % at 10 µM; 93,000 tested, 0.07% active;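 active = 10 µM primary screen giving 50% or more activity, confirmed by 40% or more on retest at that dose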
Pyk2 oligo antag: antagonists of human Pyk2 oligomerization. Q14289. Q293 cells, Pyk2 FERM NanoBiT luminescence; hits give low values. z-score (the deposit names both 25 µM and 10 µM). 99,000 tested, 0.83% active. AID 1347419;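 active = Z-score of -3 or lower, scaled per plate to the spread of control and sample wells; inactive = z-score above -3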;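 also: negative z-score means lost luminescence so less FERM oligomerization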
Cav32 inh: inhibitors of human Cav3.2 T-type calcium channel. Cav3.2-expressing cells, Fluo-4 calcium fluorescence FDSS; hits give low values. 100,000 tested, 4% active. B-score at 10 µM;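 active = single-dose well whose peak fluorescence ratio is a statistical outlier from its plate by either plate-standardised score or position-corrected B-score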
The depositor's hits bear a star; · = no result shown. The list is not random: actives were taken first. Their share in the collection is about 4.1%.

SMILES	MRP1 act	MRP resist rev	CD11b adhes inh	Mac1 fbg enh	Pyk2 oligo antag	Cav32 inh
CSc1ccccc1NC(=O)CN(C1CCCCC1)S(C)(=O)=O	-2.2	7.2	-47.8	-2.1	-0.57	0.714
Cc1nnc(NC(=O)NCN2C(=O)C3C4C=CC(C4)C3C2=O)s1 (stereo unspecified)	-0.2	·	-15.1	0.0	-0.02	0.0483
Cc1ccc(-c2ccc(SCC(=O)Nc3ccc4c(c3)OCCO4)nn2)cc1	-2.4	·	-18.9	-0.1	·	·
Cc1ccc(NC(=O)c2cc([N+](=O)[O-])ccc2NCc2cccnc2)cc1Cl	-0.3	·	3.0	-2.1	-3.74*	-1.62
Clc1ccc(CSc2cc3c(nn2)-c2ccccc2CC3)cc1Cl	0.7	·	-0.9	-2.1	0.77	-5.3*
COc1ccc(-n2c(Cc3cccn3C)nnc2SCC(=O)NCCc2ccccc2)cc1	-0.3	·	15.9	-2.2	-0.2	-1.85
COC(=O)NCc1ccc(Cl)c(Cl)c1	-2.4	-17.4	6.5	-1.6	0.03	-1.64
CCOC(=O)c1c(NC(C)=O)sc2c1CCC(C=O)=C2Sc1ccccc1	-3.0	2.8	9.5	-2.0	-3.51*	0.939
Cc1ccc(N=Cc2c(O)n(-c3nccs3)c(=O)c3ccccc23)cc1	3.1	·	-2.6	3.8	·	·
CC[n+]1c(/C=C2\C=C(C)CC(C)(C)C2)sc2ccccc21	-5.4	·	72.7*	-5.7	-0.75	-0.68
O=C(Nc1ccon1)c1cc2c(s1)CCCC2	4.8*	1.9	-16.9	-1.7	0.35	-0.0804
CC1S/C(=C(\C#N)C(=O)NCc2ccco2)N(Cc2ccco2)C1=O (stereo unspecified)	-3.5	0.8	-11.4	0.6	-0.01	0.502
CC(C)C(=O)N1C2CCC1CC(O)(c1ccc(F)cc1)C2 (stereo unspecified)	-1.0	-11.8	·	·	0.93	-0.182
COc1ccccc1NS(=O)(=O)c1cc(NC(=O)/C=C/c2cccs2)ccc1N1CCOCC1	6.0*	·	·	·	·	·
Cc1ccc2c(CC(=O)NCc3ccc4c(c3)OCO4)coc2c1	0.0	2.5	-10.3	-2.5	0.07	-4.63*
COC(=O)C1=C(C)N(C)C(C)=C(C(=O)OC)C1c1ccncc1	-4.6	10.3	2.4	-1.9	0.32	1.6
CC(=O)c1sc2nc(-c3cccs3)cc(C(F)(F)F)c2c1N	-5.6	4.6	5.4	2.4	-1.24	-1.41
Cc1ccc(CN(CC(=O)N/N=C/c2ccccc2[N+](=O)[O-])S(=O)(=O)c2ccc(C)cc2)cc1	-3.9	·	9.8	-0.1	-1.42	-3.98*
O=S(=O)(c1ccc2c(c1)OCCO2)N1CCN(Cc2ccccc2)CC1	-3.1	18.4	-1.4	-2.4	-2.6	-0.687
CC(C)Cc1nnc(NC(=O)CSc2ncn[nH]2)s1	5.3*	13.1	·	·	-0.99	0.424
O=S(=O)(/N=C(/Nc1cccc2ccccc12)c1ccccc1)c1cccs1	-1.8	·	-55.0	1.0	-0.83	-4.61*
COc1ccccc1NC(=O)N1CCN(c2cccc(C(F)(F)F)c2)CC1	0.9	27.2	-1.7	-2.1	0.15	-2.21
CC(=O)C(N=Nc1ccccc1)(Sc1nnc(-c2ccccc2)n1-c1ccccc1)C(C)=O	-2.7	·	·	·	-3.06*	-4.35*
O=S(=O)(c1ccc2c(c1)OCCO2)N1CCN(c2cccc(Cl)c2)CC1	-3.0	22.4	15.1	-3.6	-3.9*	·
O=C(NCc1ccc2c(c1)OCO2)C1CCC(CNS(=O)(=O)c2ccccc2)CC1 (stereo unspecified)	-0.7	-5.5	·	·	0.12	-3.83*
SMILES	MRP1 act	MRP resist rev	CD11b adhes inh	Mac1 fbg enh	Pyk2 oligo antag	Cav32 inh
CCc1c(C#N)c(SCCC(=O)Nc2cccc(OC)c2)nc2c1C(=O)CC(C)(C)C2	-3.8	·	10.7	-4.6	-2.35	-2.68
O=C(c1ccc2c(=O)n(Cc3ccco3)c(=S)[nH]c2c1)N1CCN(Cc2ccccc2)CC1	-3.0	24.7	2.1	-4.8	0.46	-6.63*
CCCCOC(=O)c1c(C)oc2ccc(NS(=O)(=O)c3ccc4c5c(cccc35)C(=O)N4)cc12	1.5	1.1	24.5	-4.6	-2.15	-5.76*
O=C(N/N=C/c1ccc(Sc2ccccn2)o1)c1cc2ccccc2cc1O	-1.1	·	-10.2	2.4	-0.15	-4.99*
COc1ccc(-n2c(C)cc(C(=O)Cn3nnc4ccccc4c3=O)c2C)cc1	-0.5	10.9	0.1	3.3	-0.59	-1.86
OCCN1CCN(CCCN2c3ccccc3Sc3ccc(C(F)(F)F)cc32)CC1	-3.9	-0.5	·	·	·	0.108
COc1ccc(NCC(=O)N/N=C/c2ccc3c(c2)OCCO3)cc1	-0.1	·	·	·	·	·
CCC(=O)NC(c1ccc([N+](=O)[O-])cc1)c1c(O)ccc2ccccc12 (stereo unspecified)	-1.7	·	-0.6	-3.0	-3.15*	-1.19
COc1ccccc1N1C(=O)c2cccc3c(C(=O)O)ccc(c23)C1=O	1.4	-19.1	-39.9	0.4	0.53	-0.617
Cc1ccc(C)c(N2CCN(C(=O)c3ccc(Cn4c(=O)[nH]c5ccccc5c4=O)cc3)CC2)c1	-5.3	-5.6	23.1	-2.4	-0.47	-5.93*
Cc1ccc(N(CC(=O)Nc2ccc3c(c2)OCCO3)S(=O)(=O)c2c(C)n[nH]c2C)cc1	-0.7	16.4	1.2	-0.1	-3.49*	-0.348
O=C(c1ccccc1NS(=O)(=O)c1ccc2c(c1)OCCO2)N1CCOCC1	-1.8	8.3	·	·	-0.04	2.57
Cc1ccc2nc(/C(C#N)=C\c3ccc([N+](=O)[O-])o3)[nH]c2c1	-6.6	·	2.5	-2.1	-2.55	-1.08
Nc1cc(-c2ccc(Cl)cc2)nn1S(=O)(=O)c1ccc(Cl)cc1	-1.0	-0.1	6.4	-0.7	·	-0.441
Cc1ccc(C)c(N2CCN(C(=O)C3CCN(c4nc(C)cc(C)n4)CC3)CC2)c1	-0.4	-6.1	3.1	-1.7	-0.51	-5.63*
Cc1nnc(SCC(=O)c2cc(C)n(-c3ccc4c(c3)OCO4)c2C)s1	-0.8	13.6	46.7	1.8	0.77	-2.18
CCOC(=O)C1=C(C)NC(C)=C(C(=O)OCC)C1c1ccccc1/C=C/C(=O)OC(C)(C)C	·	·	·	·	·	-4*
O=C1NC2(CCc3ccccc32)C(=O)N1CCOc1ccc(Cl)cc1 (stereo unspecified)	0.5	·	-4.0	-2.8	0.36	-4.84*
CC(=O)N1c2ccccc2N(Cc2ccc(C)cc2C)C(=O)C1(C)C	-4.6	-34.3	4.9	2.8	·	-8.3*
O=C(CCCn1c(=S)[nH]c2cc3c(cc2c1=O)OCO3)N1CCN(c2ccc(Cl)cc2)CC1	-1.7	-9.6	25.1	2.5	-0.85	-7.66*
O=C(NCc1ccco1)c1cc2sccc2n1Cc1ccccc1	-3.1	-2.9	·	·	-1.7	-5.61*
CCOc1ccc2[nH]c(=O)c(CN(Cc3cccs3)C(CC)c3nnnn3C(C)(C)CC)cc2c1 (stereo unspecified)	-3.9	-20.1	22.8	-5.6	0.58	-6.23*
NS(=O)(=O)c1ccc(S(=O)(=O)N2CCCC2)cc1	-2.0	9.7	18.7	-1.1	0.15	-0.456
Cc1ccccc1Cn1c(Cc2ccccc2)nc2ccccc21	-0.9	·	·	·	-1.72	-5.55*
